Results published in PubChem BioAssay AID1508622 (National Center for Advancing Translational Sciences (NCATS), 2021).
Calls of active or inactive are those of the source. Entries that show only a call come without a potency. Calls follow the shape of the dose curve; as a rule, active = well fitted activation curve with a large enough effect; inconclusive = small, poorly fitted or top-dose-only effect; inactive = no such curve, though single readings can be large or run the other way.

Experiment: Confirmatory qHTS for Identification of Small Molecule Activators of Huntingtin-Antisense Promoter Activity
Conditions: HEK293 HTT-AS promoter firefly luciferase reporter, 24 h; series mostly up to 57.5 µM
In short: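 Plated reporter HEK293 cells (24 h) received library compounds at up to 57.5 uM final or 50 uM PTC124, incubated 24 h at 37C; firefly luciferase luminescence was then recorded with Dual-Glo reagent.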
Potency is read from the fitted curve at half-maximal effect.

Compound | Potency
O=C(O)c1ccc2c(c1)N(Cc1ccc(F)cc1)C(=O)c1ccccc1S2=O (centres undefined) | inactive
COc1cc(Nc2ncc3c(n2)CCN(Cc2cc(F)cc(F)c2)C3)cc(OC)c1 | inactive
CCOC(=O)c1ccc(C#Cc2ccc3c(c2)C(C)(C)CCS3)nc1 | inactive
CC(C)c1ccc(NC(=O)c2cnc3sc(N4CCCC4)nn3c2=O)cc1 | inactive
CCOC(=O)c1cc2c(=O)n3ccccc3nc2n(Cc2ccco2)c1=NC(=O)c1cc(C)cc(C)c1 | inactive
COc1cc(NC(=O)Cn2c(=O)oc3cc(S(=O)(=O)N4CCCCCC4)ccc32)cc(OC)c1 | inactive
C#C[C@]1(O)CC[C@H]2[C@H]3CCc4cc(OC)ccc4[C@H]3CC[C@@]21C | inactive
Cc1ccc(Cl)cc1N1CCN(C(=O)c2cccn2-c2nnc(N3CCCCC3)s2)CC1 | inactive
Cc1ccc(NC(=O)C2CCCN2S(=O)(=O)c2ccc3c(c2)CCCC(=O)N3)cc1C (centres undefined) | inactive
FC(F)(F)c1cccc(N2CCN(c3nc4ccccc4n4cnnc34)CC2)c1 | inactive
CCc1cccc(NS(=O)(=O)c2ccc3c(c2)CC(C)N3C(=O)C2CC2)c1 (centres undefined) | inactive
COc1cc2nc(N3CCCN(C)CC3)nc(NC3CCN(Cc4ccccc4)CC3)c2cc1OC | inactive
CCOC(=O)c1ccc(N2C(=O)c3[nH]nc(-c4ccc(OCC)cc4)c3C2c2cccs2)cc1 (centres undefined) | inactive
Cc1ccc(-c2nc(S(=O)(=O)c3ccccc3)c(SCC(=O)NC3CCCCC3)o2)cc1 | inactive
Cc1c(C(=O)Nc2ccc(F)cc2)oc2ccc(S(=O)(=O)N3CCCCCC3)cc12 | inactive
COc1ccc(OC(C)C(=O)NCc2nc(-c3ccc(Cl)cc3)no2)cc1 (centres undefined) | inactive
Cc1oc(-c2ccc(C(=O)NCCCOC(C)C)cc2)nc1CS(=O)(=O)c1ccccc1 | inactive
Cc1ccc(C(=O)NCc2ccc3c(c2)CCN3C(=O)c2ccc(C)cc2)cc1 | inactive
CCOC(=O)c1ccc(CN(Cc2ccc(C)cc2)S(=O)(=O)c2ccc(NC(C)=O)cc2)cc1 | inactive
CC(=O)C1=C(c2ccc(Cl)c(Cl)c2)N(C(C)=O)n2c(C)nnc2S1 | inactive

Compound | Potency
FC(F)(F)c1cccc(Nc2c3c(nc4ccc(Cl)cc24)CCC3)c1 | inactive
CC(=O)c1cccc(NS(=O)(=O)c2cccc(S(=O)(=O)c3ccc(Br)cc3)c2)c1 | inactive
COc1ccc(N2CCN(C(=O)c3ccc4c(=O)n(CCc5ccc(OC)c(OC)c5)c(=O)[nH]c4c3)CC2)cc1 | inactive
CC(CNC(=O)c1ccc(CSc2nc3ccncc3n2Cc2ccc(F)cc2)cc1)c1ccccc1 (centres undefined) | inactive
CCc1ccc2oc(C(=O)NCCc3ccc(OC)c(OC)c3)cc(=O)c2c1 | inactive
Cc1ccccc1CNC(=O)c1ccc(-c2nc(CS(=O)(=O)c3ccccc3)c(C)o2)cc1 | inactive
COc1ccc(-c2noc(CSc3nnc(-c4ccccc4)n3-c3ccc(F)cc3)n2)c(OC)c1 | inactive
CCS(=O)(=O)N1CC(CC#N)(n2cc(-c3ncnc4[nH]ccc34)cn2)C1 | 30.1 µM (active)
CCS(=O)(=O)c1oc(-c2ccc(F)cc2)nc1S(=O)(=O)c1ccc(Br)cc1 | inactive
Cc1ccc(Cl)cc1N1CCN(CCCNC(=O)C2COc3ccccc3C2)CC1 (centres undefined) | inactive
COc1cc(Cn2c(=O)oc3ccc(C)cc32)ccc1OCCC(C)C | inactive
Cn1c(COc2ccccc2C(C)(C)C)nc2ccccc21 | inactive
CCOc1ccc(C(=O)N(Cc2cc(OC)c(OC)c(OC)c2)c2ccccn2)cc1 | inactive
COc1ccccc1N1CCN(C(=O)C2CCCN(S(=O)(=O)c3ccc4c(c3)oc(=O)n4C)C2)CC1 (centres undefined) | inactive
Cc1ccc(S(=O)(=O)NCCc2csc(-c3ccc(Cl)cc3)n2)cc1 | inactive
COc1ccc(S(=O)(=O)NCCc2cc3ccc(C)c(C)c3[nH]c2=O)cc1 | inactive
Cc1cccc(N2CCN(S(=O)(=O)c3ccc4c(c3)CCCN4C(=O)C3CCC3)CC2)c1C | inactive
O=C(NCc1ccc(F)cc1)c1ccc(CS(=O)(=O)c2ccc(Cl)cc2)o1 | inactive
Cc1cc(NC(=O)c2cc(-c3ccc(Cl)cc3)on2)nn1Cc1ccc(Cl)cc1 | inactive
